PubChem BioAssay AID504773 (Broad Institute, 2011)
Entries with a potency or affinity are not part of this list.

biological target: Golgi-associated PDZ and coiled-coil motif-containing protein (Homo sapiens) (UniProt Q9HD26); test: potency against CAL PDZ-peptide interaction – biochemical, fluorescence polarization, Cerulean-tagged CAL PDZ, cherry-picks, dose response (AID 504773); details: CAL PDZ-peptide binding, 1 h; series mostly up to 50 µM; activity change, negative = inhibition: at the top concentration;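 also: 0% = DMSO neutral wells and -100% = excess unlabeled competitor peptide wells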

Activity change, negative = inhibition, inactive:
CCCNC(=O)C(=O)NCC1CCCN1CC (configuration not stated) -64.5%, O=C(NCC(=O)N1CCC(N2CCCCC2)CC1)C1CCCCC1 7.41%, Cc1ccc(SCC(=O)NCc2ccc(F)cc2)cc1 10.2%, Cc1cc(SCC(=O)OCC(=O)c2c(N)n(C)c(=O)n(C)c2=O)c(C)cc1Br -4.31%, CCc1nc2ccccc2c(C(=O)Oc2cccc3cccnc23)c1C 9.12%, NC(=O)c1cc2ccccc2o/c1=N\NC(=O)c1ccncc1 -26.7%, O=C(NC12CC3CC(CC(C3)C1)C2)c1ccco1 -31.5%, COc1ccccc1NC(=O)c1c([N+](=O)[O-])cnn1C 25.3%, CCNC(=S)N(CCN(CC)CC)Cc1cc2cc3c(cc2[nH]c1=O)OCCO3 -12%, Cn1nc(C(=O)N2CCCc3ccccc32)c2ccccc2c1=O -9.28%, Cc1ccc2nc(NS(C)(=O)=O)sc2c1 9.89%, O=C(NC1(C(F)(F)F)NC(=O)N(C2CCCCC2)C1=O)C1CC1 (configuration not stated) -4.96%, CCCSC1=N/C(=C\c2ccc([N+](=O)[O-])o2)C(=O)S1 9.22%, CCOC(=O)C1(CCOc2ccccc2)CCN(CC(O)CO)CC1 (configuration not stated) -21.3%, O=C(NCC1CCCO1)c1cn(-c2ccccc2)nc1-c1ccc(F)cc1 (configuration not stated) 14.8%, N#Cc1ccc(CC(=O)c2ccccc2)[nH]c1=O 4.17%, CCc1nnc(NS(=O)(=O)c2ccc(NC(=O)CCC(=O)O)cc2)s1 -39.5%, CCOc1ccc(C2=Nn3c(nnc3-c3ccco3)SC2)cc1 1%, COc1cccc(-c2cccc(NC(=O)C3CCN(Cc4ccc(CO)o4)CC3)c2)c1 -61.6%, Cc1cc(SC2CCOC2=O)nc2ccccc12 (configuration not stated) 6.41%, CCNS(=O)(=O)c1ccc(CCC(=O)N2CCCC2)cc1 5.15%, CC(C)CNC(=O)CC1Nc2ccccc2NC1=O (configuration not stated) -8.18%, COc1ccc(CC(=O)N2CCC(CCC(=O)Nc3ccccc3)CC2)cc1 4.28%, O=S(=O)(/N=C(/Nc1ccc(Cl)c(S(=O)(=O)N2CCOCC2)c1)c1ccc(F)cc1)c1ccccc1 -11%, O=C(NCCCn1ccnc1)c1ccccc1F 19.4%, COc1ccc(/C=N/NC(=O)c2cccc(C(F)(F)F)c2)cc1 19.1%, Cc1cccc(N=Nc2c(O)[nH]c3ccc(F)cc23)c1 -79.4%, COCC(=O)NNC(=O)c1ccc(OC)cc1 13.7%, COc1ccc(NC(=O)c2ccc3c(c2)NC(=O)CO3)cc1OC -10.7%, CC1CCCCC1NCC(=O)NCc1ccc(F)cc1 (configuration not stated) -33.3%, CCOCCCNC(=O)c1ccc2c(=O)n(Cc3ccc4c(c3)OCO4)c(=S)[nH]c2c1 5.52%, COc1ccc(NC(=O)c2cnn(-c3ccccc3)c2C)c(OC)c1 -23.8%, Cc1ccc2nc(NC(=O)COC(=O)c3ccncc3)sc2c1 5.09%, CC1CCN(c2nc3c(c(=O)n(C)c(=O)n3C)n2CCSc2nc3ccccc3s2)CC1 -1.96%, CCCn1cnc2c(SCCc3ccccc3)nc(N)nc21 -32.1%, CC(=Nc1ccccc1O)c1sc2ccccc2c1O -12.3%, OCC1(CCOc2ccccc2)CCN(CCCn2cccn2)CC1 -20.1%
